According to PubChem BioAssay (Tox21):
Where “and” joins values, the source holds several entries; their conditions need not be identical. Equal values may be shown once. Results filed as inconclusive are left out. Calls of active or inactive are those of the source. Unless noted, calls come from the whole dose curve; as a rule, active = well fitted curve in the direction sought with a large enough effect in the repeat runs; inconclusive = weak or mixed curves; inactive = no such curve, though single readings can be large; an effect the other way counts as inactive or inconclusive.

Experiments:
[1] = qHTS assay for small molecule agonists of the p53 signaling pathway (AID 651631; calls by dose curve; note: nearly all actives have a fitted effect of over 15% in size; note: potency is the fitted concentration of half-maximal effect)
Method in brief: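 Stably transfected HCT-116 cells (beta-lactamase behind p53 response elements) get compounds after a 5 h settling period; 16 h later at 37 °C, FRET substrate is loaded and fluorescence read after 2 h.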

[2] = qHTS assay for small molecules that induce genotoxicity in human embryonic kidney cells expressing luciferase-tagged ATAD5 (AID 651632); note: nearly all actives have a fitted effect of over 15% in size; note: potency is the fitted concentration of half-maximal effect
Method in brief: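 Increased luciferase signal from ATAD5-tagged reporter cells indicates DNA-damage-driven ATAD5 induction. HEK293T cells are treated for 16 hr at 37C before detection with Amplite.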

[3] = qHTS assay for small molecules that induce genotoxicity in human embryonic kidney cells expressing luciferase-tagged ATAD5 - cell viability (AID 651634; calls by dose curve; note: nearly all actives have a fitted effect of over 25% in size)
Method in brief: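 Cytotoxicity counterscreen in HEK293T cells bearing an ATAD5-luciferase reporter: live-cell protease activity measured by CellTiter-Fluor fluorescence after 15.5 hr compound exposure.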

[4] = qHTS assay for small molecule disruptors of the mitochondrial membrane potential (AID 720635); note: potency is the fitted concentration of half-maximal effect
Method in brief: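 HepG2 cells (2,000/well) attached overnight at 37C, then took compound for 1 hr at 37C, 5% CO2. Mito-MPS dye was added for 30 min; fluorescence was read at 490/535 nm (monomers) and 540/590 nm (aggregates).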

[5] = qHTS assay to test for compound auto fluorescence at 590 nm (red) in HepG2 cells (AID 720674)
Method in brief: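 Rose Bengal sodium served as the red fluorophore standard. HepG2 monolayers (overnight attachment, MEM with 10% FBS) were exposed to test compounds for 1 hr at 37 C and read at Ex 540/Em 590 nm.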

[6] = qHTS assay to test for compound auto fluorescence at 535 nm (green) in HepG2 cells (AID 720675)
[7] = qHTS assay to test for compound auto fluorescence at 460 nm (blue) in HEK293 cells (AID 720678)
Method in brief: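 Blue-channel (Ex/Em 405/460 nm) intensity measured in HEK293 cultures after overnight compound exposure at 37C; signal expressed relative to triamterene. Cells plated 2,000 per well in 10% dialyzed FBS medium and allowed 4-5 hr to attach.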

[8] = qHTS assay to test for compound auto fluorescence at 590 nm (red) in HEK293 cells (AID 720679)
Method in brief: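 Red-channel autofluorescence (Ex/Em 540/590 nm; Rose Bengal sodium reference) was measured after overnight 37C, 5% CO2 exposure of attached HEK293 cells, 2,000 per well in medium with 10% dialyzed FBS.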

[9] = qHTS assay for small molecule agonists of the p53 signaling pathway - cell viability (AID 651633; calls by dose curve;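 note: p53RE-bla HCT reporter cells with a stable beta-lactamase p53 reporter; series mostly up to about 83 µM; nearly all actives have a fitted effect of over 30% in size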)
Method in brief: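 p53RE-bla cells, seeded at 4,000 per well and rested 5 h at 37 C/5% CO2, received compounds in DMSO for 16 h at 37 C. CellTiter-Glo was then added, and luminescence was read after 30 min at room temperature to gauge cytotoxicity.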

[10] = qHTS assay for small molecule disruptors of the mitochondrial membrane potential - cell viability (AID 720634; calls by dose curve; note: nearly all actives have a fitted effect of over 20% in size; note: potency is the fitted concentration of half-maximal effect)
Method in brief: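 After overnight attachment at 37 C, HepG2 cells received compound or DMSO vehicle for 1 hr. Viability is then taken from ATP-driven luminescence following a 30 min room-temperature CellTiter-Glo step.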
% is set by controls: 0 for no effect and ±100 for the full control effect.

CCC(Cc1ccccc1)(C(=O)c1ccc(N2CCOCC2)cc1)N(C)C (configuration not stated)
inactive: Potency [1] | Potency [2] | Potency [3] | outcome [5] | outcome [6] | Potency [7] | outcome [8]
active: Potency [4] 30.6 µM

C(=C\c1ccccc1)/CN1CCN(C(c2ccccc2)c2ccccc2)CC1
inactive: Potency [1] | Potency [9] | Potency [3] | Potency [10] | Potency [4] | fluorescence, relative to Rose Bengal [5] -0.246% [at 18.6 µM] | fluorescence, % of fluorescein control [6] 0.0028% [at 18.6 µM] | fluorescence, % of triamterene [7] 0.048% [at 18.6 µM] | fluorescence, % of fluorescent control [8] 0.417% [at 18.6 µM]

O=C(NCCCN1CCOCC1)c1ccc(Cl)cc1
inactive: Potency [1] | Potency [2] | Potency [3] | Potency [10] | outcome [5] | outcome [6] | Potency [7]

Cc1oncc1C(=O)Nc1ccc(C(F)(F)F)cc1
inactive: Potency [1] | Potency [3] | outcome [5] | outcome [6] | Potency [7] | outcome [8]
active: Potency [2] 5.07 µM and 2.73 µM | Potency [10] 61.1 µM | Potency [4] 10.1 µM and 7.7 µM

CCC(C(=O)OCCN(CC)CC)c1ccccc1 (configuration not stated)
inactive: Potency [1] | Potency [9] | Potency [3] | Potency [10] | Potency [4] | outcome [5] | outcome [6] | Potency [7]

O=C1NCCN1
inactive: Potency [1] | Potency [2] | Potency [3] | Potency [10] | outcome [5] | Potency [7] | outcome [8]

CCOC(=O)CC(=O)C(=O)OCC
inactive: Potency [1] | Potency [2] | Potency [3] | Potency [10] | Potency [4] | outcome [5] | outcome [6] | Potency [7] | outcome [8]

CCCCC1C(=O)N(c2ccccc2)N(c2ccc(O)cc2)C1=O (configuration not stated)
active: Potency [1] 12.7 µM
inactive: Potency [2] | Potency [3] | Potency [10] | fluorescence, relative to Rose Bengal [5] -0.0374% [at 18.6 µM] | fluorescence, % of fluorescein control [6] -0.0204% [at 18.6 µM] | fluorescence, % of triamterene [7] -0.133% [at 18.6 µM] | fluorescence, % of fluorescent control [8] -0.0017% [at 18.6 µM]

CCCCC(=O)O[C@]1(C(=O)CO)CC[C@H]2[C@@H]3CCC4=CC(=O)CC[C@]4(C)[C@H]3[C@@H](O)C[C@@]21C
inactive: Potency [1] | Potency [2] | Potency [3] | Potency [10] | Potency [4] | outcome [5] | outcome [6] | Potency [7]

CCOC(=O)[C@@H](C)Oc1ccc(Oc2nc3ccc(Cl)cc3o2)cc1
inactive: Potency [1] | Potency [2] | Potency [3] | Potency [10] | Potency [4] | outcome [5] | outcome [6] | Potency [7] | outcome [8]
